High-throughput results from PubChem.
Vif-A3G inh: qHTS for Inhibitors of Vif-A3G Interactions: qHTS; DNA dC->dU-editing enzyme APOBEC-3G (Homo sapiens), Q9HC16; HeLa A3G-eYFP + Vif (tagged APOBEC3G with the HIV-1 protein that degrades it), YFP fluorescence, overnight; Potency, µM (top dose mostly 46.1 µM), inactives show top-dose activity, negative = active, hits mostly inhibitors; 0.076% of 410,000 active; further: potency means the concentration at half of the fitted maximal effect; on the % scale 0 is the no-effect control and ±100 the full control effect; nearly all actives have a fitted effect of over 60% in size
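HeLa cells stably expressing Vif and C-terminally eYFP-tagged A3G, seeded overnight at 37 deg C, then exposed to compound by pintool overnight at 37 deg C. Rise in yellow fluorescence (Ex 488/Em 500-530, Acumen) marks blocked Vif-driven A3G degradation.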
TSG101-PTAP inh: qHTS Assay for Iinhibitors of HIV-1 Budding by Blocking the Interaction of PTAP/TSG101 | 340,000 tested, under 10 active | Tumor susceptibility gene 101 protein (Homo sapiens), Q99816 | Fluorescence polarization, FITC-PTAP peptide / Tsg101 binding | AID 493005, 2010 | Potency, µM (top dose mostly 115 µM), for the others: top-dose activity change, negative = inhibition, most hits filed as inhibitors; active means well fitted inhibition curve with a large enough effect in the main read-out, with a control signal flat, not every such curve was filed as active; inconclusive means small, poorly fitted or top-dose-only effect, or effect the other way, or a change in a side signal; inactive means no such curve, though single readings can be large or run the other way; further: potency means the concentration at half of the fitted maximal effect; % of control where 0% means no effect
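FP read-out: FITC-PTAP peptide, 50 nM final, binding Tsg101 binding domain, 10 uM final; 20 min, r.t.; 10 mM HEPES pH 7.5, 0.15 M NaCl, 0.01% Tween 20, 3 mM EDTA, 0.1 mM TCEP.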
Vif-APOBEC3F blk: qHTS for Inhibitors of Vif-A3F Interactions: qHTS | HeLa A3F-eYFP + Vif (tagged APOBEC3F with the HIV-1 protein that degrades it), YFP fluorescence increase | Potency, µM (doses to about 46.1 µM), inactives show top-dose activity, negative = active | 0.2% of 390,000 active | AID 602313, 2012; further: potency means the concentration at half of the fitted maximal effect; % of control where 0% means no effect; nearly all actives have a fitted effect of over 65% in size
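HeLa cells stably expressing Vif plus C-terminally eYFP-tagged A3F were seeded, incubated overnight at 37 deg C, dosed with compound, incubated overnight again at 37 deg C. Yellow fluorescence (Ex 488/Em 500-530) reported blocked Vif-mediated A3F-eYFP degradation.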
S-ASM inh: Inhibitors of Secretory Acid Sphingomyelinase (S-ASM): qHTS; Sphingomyelin phosphodiesterase (Homo sapiens), P17405; placental ASM, HMU-PC fluorogenic substrate, 60 min; Potency, µM (top dose mostly 57.5 µM), for the others: top-dose activity change, negative = inhibition, actives largely listed as inhibitors; 0.006% of 340,000 active; AID 504937, 2011; further: potency means the concentration at half of the fitted maximal effect
Target sequence (P17405 47-631 limits assumed): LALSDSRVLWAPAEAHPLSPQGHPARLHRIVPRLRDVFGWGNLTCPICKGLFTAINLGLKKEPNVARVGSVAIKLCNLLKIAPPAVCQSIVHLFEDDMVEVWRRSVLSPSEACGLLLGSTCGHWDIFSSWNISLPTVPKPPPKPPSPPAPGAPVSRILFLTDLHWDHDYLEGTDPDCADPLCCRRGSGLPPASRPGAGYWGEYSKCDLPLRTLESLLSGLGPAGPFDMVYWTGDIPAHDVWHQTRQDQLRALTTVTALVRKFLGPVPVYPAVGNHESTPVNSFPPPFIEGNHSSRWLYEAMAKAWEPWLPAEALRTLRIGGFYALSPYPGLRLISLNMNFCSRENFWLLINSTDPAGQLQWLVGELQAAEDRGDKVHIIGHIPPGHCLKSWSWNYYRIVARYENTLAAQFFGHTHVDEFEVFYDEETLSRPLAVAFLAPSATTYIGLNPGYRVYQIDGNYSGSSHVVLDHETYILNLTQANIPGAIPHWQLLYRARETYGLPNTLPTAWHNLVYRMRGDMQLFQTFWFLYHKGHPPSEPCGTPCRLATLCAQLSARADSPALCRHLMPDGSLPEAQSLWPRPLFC
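Steps: dispense placental human ASM, pin compound, wait 10 min at room temperature, add HMU-PC0 substrate at 9 uM final, incubate 60 min at 37 °C, add stop solution raising pH to 10, read fluorescence.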
Akt phos inh: HTS Assay for Inhibitors of Akt Phophorylation: Primary Screen; Neuro2A IGF-stimulated pAkt S473 HTRF, 20 min; active compounds read low; AID 651550, 2012; activity change, % for hits at 50 µM; 0.32% of 360,000 active; in the data active means activity change below about -80%; inconclusive means mostly about -51% to -80%; further: on the % scale 0 is the no-effect control and ±100 the full control effect
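Neuro2A cells (4,500/well, DMEM with 0.5% FBS) were treated with compound at a single 50 µM final concentration, stimulated with 6 nM IGF for 20 min at 37 °C, and lysed. Phospho-Akt Ser473 was read by HTRF as 665/615 ratio ×10^4.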
12-LOX inh: Primary qHTS assay for inhibitors of human arachidonate 12S-lipoxygenase (ALOX12): Round 2 | Polyunsaturated fatty acid lipoxygenase ALOX12 (Homo sapiens), P18054 | purified 12hLO, xylenol orange hydroperoxide absorbance | Potency, µM (top dose mostly 108 µM), without a hit: top-dose activity change, negative = inhibition, usual class: inhibitors | 1.1% of 580,000 active | AID 1671190, 2021; further: potency means the concentration at half of the fitted maximal effect; on the % scale 0 is the no-effect control and ±100 the full control effect
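Purified human 12hLO (150 nM final) in 25 mM Hepes, 0.01% Triton X-100, pH 7.0 was preincubated 15 min at room temperature with compound. Then 40 uM arachidonic acid was added, 30 min. Hydroperoxide was read by Fe-XO absorbance ratio 573/405 nm.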
* marks the source's active call; other numbers are inactive results; [ ] = dose if it differs, or a comment. A selection: hits, their analogues and other compounds. The true share with any hit is near 1.4%. Unless noted, the call rests on the fitted dose curve; in most records, active means well fitted curve in the direction sought with a large enough effect; inconclusive means small, poorly fitted or top-dose-only effect, or another doubt; inactive means no such curve, though single readings can be large; an effect the other way counts as inactive or inconclusive.

How did CC[n+]1c(C)ccc2cc(C)ccc21 do in these assays?
12-LOX inh: 5.6µM*

What do the screens show for `CCOC(=O)c1[nH]c(C)c(/C(Br)=C/Br)c1C`?
12-LOX inh: 6.3µM*

How did CCCOc1c(OC)cccc1C1CC(=O)Nc2c1c(C)nn2-c1ccc(Cl)nn1 (stereo unspecified) do in these assays?
12-LOX inh: -16%

How did O=C(Nc1ccc2c(c1)OCO2)N1CCN(C/C=C/c2ccccc2)CC1 do in these assays?
Vif-A3G inh: -6%; Vif-APOBEC3F blk: 1%; S-ASM inh: -2%; Akt phos inh: -83%*; 12-LOX inh: -27%

Results for CCc1ccccc1NC(=O)COC(=O)c1ccc2ccccc2n1 ?
12-LOX inh: -20%

What do the screens show for `Cc1ccc(-c2ccccc2NC(=O)CS(=O)CC(=O)Nc2ccc(C)c(Cl)c2)o1` (stereo unspecified)?
Vif-A3G inh: -17%; TSG101-PTAP inh: 1%; Vif-APOBEC3F blk: inconclusive; S-ASM inh: -9%; Akt phos inh: inactive; 12-LOX inh: 40µM*

What do the screens show for `O=C(NC1CC1)c1cc(-c2ccccc2)nc2ccccc12`?
12-LOX inh: -6%

What do the screens show for `CCOC(=O)c1cc(-c2ccc(OC)cc2)nc2c1c(C)nn2CCC(N)=S`?
Vif-A3G inh: 1%; TSG101-PTAP inh: 1%; Vif-APOBEC3F blk: 1%; S-ASM inh: 144%; Akt phos inh: inactive; 12-LOX inh: 40µM*

Results for COc1ccc(-c2nc(C(=O)N3CCCCCC3)nn2-c2cccc(Cl)c2)cc1 ?
12-LOX inh: 7%

Results for CCOC(=O)C1=C(C)NC(=O)NC1c1ccc(-c2ccc(Cl)cc2)o1 (stereo unspecified) ?
Vif-A3G inh: -10%; TSG101-PTAP inh: -2%; Vif-APOBEC3F blk: inconclusive; S-ASM inh: 0%; Akt phos inh: inactive; 12-LOX inh: -24%

What do the screens show for `CN(C)c1ccc2c(c1)OC(N)=C(C#N)C2c1cccc(F)c1` (stereo unspecified)?
Vif-A3G inh: inconclusive; TSG101-PTAP inh: -1%; Vif-APOBEC3F blk: 22µM*; S-ASM inh: -8%; Akt phos inh: inactive

Results for Cc1cc(C)c2nc(NNC(=O)c3ccc(S(=O)(=O)N4CC(C)CC(C)C4)cc3)sc2c1 (stereo unspecified) ?
Vif-A3G inh: inconclusive; TSG101-PTAP inh: -4%; Vif-APOBEC3F blk: -9%; S-ASM inh: -14%; Akt phos inh: inactive; 12-LOX inh: 6.3µM*

Results for O=C(Cc1ccc(N(Cc2ccccc2)C(=O)c2ccco2)cc1)NCCc1ccccc1 ?
12-LOX inh: 37%

What do the screens show for `CCCn1nc(S(=O)(=O)N2CCCCC2)c(C(=O)OCC)c1C`?
12-LOX inh: 6.3µM*

What do the screens show for `Fc1ccc(/C=N/Nc2c(Cl)cc(Cl)cc2Cl)c(F)c1`?
12-LOX inh: 40µM*

How did Cc1cccc2c(C(=O)O)cc(-c3ccco3)nc12 do in these assays?
12-LOX inh: 8.9µM*

Results for O=C(NC1(O)C(=O)c2ccccc2C1=O)c1ccccc1 ?
Vif-A3G inh: 2%; TSG101-PTAP inh: 0%; Vif-APOBEC3F blk: 0%; S-ASM inh: 2%; Akt phos inh: inactive; 12-LOX inh: 32µM*

How did CC(C)(C)c1cc(C[C@H]2CNCC[C@H]2CC(=O)Nc2nccs2)no1 do in these assays?
12-LOX inh: 61%[176 µM]

Results for C/C(=N/Nc1ccc([N+](=O)[O-])cc1)c1ccncc1 ?
12-LOX inh: 35µM*

How did O=C(CCC1COc2ccccc2O1)N1CCCC1 (stereo unspecified) do in these assays?
Vif-A3G inh: 2%; TSG101-PTAP inh: 0%; Vif-APOBEC3F blk: -1%; S-ASM inh: 0%; Akt phos inh: -100%*; 12-LOX inh: 64%

How did CC(C)Sc1nnc(COc2ccc(Cl)cc2)n1C do in these assays?
12-LOX inh: 21%

Results for CCOc1ccc2nc(N3CCC(C(=O)NCCc4cc(OC)ccc4OC)CC3)sc2c1 ?
12-LOX inh: 3%

What do the screens show for `CN(C)C(=O)C(Sc1nnc(-c2ccc(Cl)cc2)n1N)c1ccccc1` (stereo unspecified)?
12-LOX inh: -1%

What do the screens show for `CC(C(=O)N1CCNC1=O)N(C)Cc1ccc(Cl)cc1Cl` (stereo unspecified)?
12-LOX inh: 4%

What do the screens show for `CCN(Cc1ccc(Cl)s1)C(=O)CCc1cccs1`?
12-LOX inh: 41%

What do the screens show for `CN(C)c1ccc(/C=C2/C[N+](C)(C)C/C(=C/c3ccc(N(C)C)cc3)C2=O)cc1`?
Vif-A3G inh: inconclusive; TSG101-PTAP inh: 54%; Vif-APOBEC3F blk: 10µM*; S-ASM inh: inconclusive; Akt phos inh: inactive; 12-LOX inh: 50µM*

How did O=C(c1ccccc1Cl)N1CCC(c2nn(-c3ccc(Cl)cc3)c(=O)[nH]2)CC1 do in these assays?
12-LOX inh: 35µM*

How did COc1ccc(N2CCN(C(c3cc(OC)ccc3OC)c3nnnn3Cc3ccco3)CC2)cc1 (stereo unspecified) do in these assays?
Vif-A3G inh: 0%; TSG101-PTAP inh: -10%; Vif-APOBEC3F blk: -2%; S-ASM inh: -9%; Akt phos inh: inactive; 12-LOX inh: 22µM*

What do the screens show for `O=C(NCCc1noc(-c2ccncc2)n1)c1ccccc1F`?
12-LOX inh: 28µM*
